This note sets out measurements from PubChem BioAssay (NCATS).

A short description of test [1]: AP1 Signaling Pathway (AID 357; active = well fitted curve in either direction with a large enough effect, not every such curve was filed as active;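 note: ME-180 reporter cells stimulated with EGF at its EC50 level; % is set by controls: 0 for no effect and ±100 for the full control effect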). The conditions noted are these: ME-180 (cervical carcinoma) AP-1-bla reporter, EGF-induced, beta-lactamase ratio, 5 h; at 7.69 µM (top of the series) unless noted. In short, it runs like this:
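AP-1-bla ME-180 cells, Opti-MEM + 0.5% dialyzed FBS, plated overnight 37 °C. Cpd titration + EC50 EGF, 5 h 37 °C. CCF4 2.5 h RT; ex 405, em 460/530 ratio → %activity, AC50.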

Test [2] can be described thus: NFAT Signaling Pathway (AID 444; active = well fitted curve in either direction with a large enough effect, not every such curve was filed as active;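 note: carbachol stimulus at about its EC50 of 1 µM final; % is set by controls: 0 for no effect and ±100 for the full control effect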). The following applies: Jurkat NFAT-bla M1, carbachol, beta-lactamase ratio, 5 h; at 7.69 µM (top of the series) unless noted. In short, it runs like this: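 Jurkat cells carrying an NFAT-driven β-lactamase reporter and co-transfected muscarinic M1 receptor were treated with compound plus carbachol (1 uM final, an EC50 level) for 5 h at 37 °C. CCF4 loading followed for 1 h at RT; 460/530 nm ratio gave %activity.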

Test [3] is described as follows: Stat Signaling Pathway (AID 446; active = well fitted curve in either direction with a large enough effect, not every such curve was filed as active;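 note: ME-180 cervical cancer cells given 40 pM IL-6 alongside compound; SIE-controlled beta-lactamase reporter measured as 460/530 nm FRET emission ratio; % is set by controls: 0 for no effect and ±100 for the full control effect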). In short, it runs like this:
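FRET read-out (405 nm excitation, 460/530 nm emission) of a beta-lactamase reporter under a STAT-inducible element in ME-180 cervical carcinoma cells. Cells with compound receive 40 pM IL-6 for 5 h. Values are normalised to AC90 stimulation and AC90 JAK-inhibitor controls.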

Test [4] addresses Glucocorticoid receptor (Homo sapiens) (UniProt P04150). Put plainly: GR-GFP Redistribution (AID 450;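 active = compounds whose dose series gives a full or clear partial fitted curve of increased nuclear translocation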; note: potency is the fitted concentration of half-maximal effect). The conditions noted are these: U2OS GR-GFP nuclear translocation, laser cytometry, 2 h.
In test [5] the target is Rap guanine nucleotide exchange factor 3 (Homo sapiens) (UniProt O95398). The test can be described thus: Confirmatory qHTS for antagonist of cAMP-regulated guanine nucleotide exchange factor 3 (EPAC1) (AID 1645880).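 For activity, negative = inhibition: plate controls were DMSO only for no effect and full effect of the ATA control for full effect.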 Note: nearly all actives have a fitted effect of over 55% in size. Note: potency is the fitted concentration of half-maximal effect. The following applies: EPAC1 Rap1B-BODIPY-GDP exchange, fluorescence; activity, negative = inhibition: at 115 µM (top of the series). In short, it runs like this:
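Released BODIPY-GDP fluoresces less than Rap1-bound BODIPY-GDP; the signal is followed at 480/540 nm at 5-min intervals over 30 min, after 5 min at room temperature. Reactions contain 100 nM EPAC1, 250 nM RAP1B-BODIPY-GDP and 50 uM GDP; results are normalized to ATA and DMSO.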

Test [6] has the same target. The test can be described thus: Confirmatory qHTS for agonist of cAMP-regulated guanine nucleotide exchange factor 3 (EPAC1) (AID 1645881).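 For activation: EPAC1 catalysed release of BODIPY-GDP from Rap1B seen as fluorescence loss; 100% = effect of cAMP agonist control.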 Note: nearly all actives have a fitted effect of over 75% in size. Note: potency is the fitted concentration of half-maximal effect.
Test [7] addresses Rap guanine nucleotide exchange factor 4 (Homo sapiens) (UniProt Q8WZA2). Put plainly: Confirmatory qHTS for agonist of cAMP-regulated guanine nucleotide exchange factor 4 (EPAC2) (AID 1645884). For activation: % is set by controls: 0 for no effect and ±100 for the full control effect. Note: nearly all actives have a fitted effect of over 65% in size. Note: potency is the fitted concentration of half-maximal effect.
For test [8] the target is unchanged. Put plainly: Confirmatory qHTS for antagonist of cAMP-regulated guanine nucleotide exchange factor 4 (EPAC2) (AID 1645885). Note: nearly all actives have a fitted effect of over 25% in size. Note: potency is the fitted concentration of half-maximal effect.
For test [9], the target named is Rap guanine nucleotide exchange factor 3 (Homo sapiens) (UniProt O95398). The test can be described thus: Counterscreen qHTS for antagonist of cAMP-regulated guanine nucleotide exchange factor 3 (EPAC1) (AID 1645888). Note: % of control where 0% means no effect. In short, it runs like this:
(§1)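 Measured: fluorescence of BODIPY-GDP bound to Rap1B, which falls as exchange proceeds. Conditions include 50 uM competing GDP, 5 and 30 min reads, and a later cAMP challenge for antagonist detection.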

Test [10] concerns the target DNA polymerase iota (Homo sapiens) (UniProt Q9UNA4). Put plainly: qHTS for Inhibitors of Polymerase Iota: Confirmatory Assay for Cherry-picked Compounds (AID 720496). Note: potency is the fitted concentration of half-maximal effect. The conditions noted are these: Pol iota primer extension, TAMRA/BHQ fluorescence. In short, it runs like this: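 Extension of a quenched TAMRA-reporter/BHQ-2-template DNA substrate (50 nM) by 10 nM Pol iota after 15 min compound preincubation. Strand-displacement fluorescence (525/598 nm) was read kinetically at 0 and 10 min. Buffer-only wells served as negative control.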

Test [11] concerns the target DNA polymerase eta (Homo sapiens) (UniProt Q9Y253). The test can be described thus: qHTS for Inhibitors of Polymerase Eta: Confirmatory Assay for Cherry-picked Compounds (AID 720502). Note: potency is the fitted concentration of half-maximal effect. The conditions noted are these: Pol eta primer extension, TAMRA/BHQ fluorescence, 10 min. In short, it runs like this:
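10 nM Pol eta + cpd, 15 min RT; start w/ 50 nM final primer/TAMRA-reporter/BHQ-2-template substrate; kinetic read 0 and 10 min, ex 525/em 598 nm. Buffer-only wells = negative control.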

Test [12] concerns the target Rap guanine nucleotide exchange factor 3 (Homo sapiens) (UniProt O95398). The test can be described thus: Counterscreen qHTS for agonist of cAMP-regulated guanine nucleotide exchange factor 3 (EPAC1) (AID 1645889). For activation: % of control where 0% means no effect. Note: nearly all actives have a fitted effect of over 40% in size. Note: potency is the fitted concentration of half-maximal effect. In short, it runs like this:
as §1

Test [13] can be described thus: qHTS for Inhibitors of Plasmodium falciparum (DD2) proliferation (AID 504314).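 Note: parasite DNA measured by SYBR Green fluorescence after red cell lysis; plate controls were DMSO vehicle for no effect and artemisinin wells for full effect.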 In short, it runs like this: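 SYBR Green growth assay: 72 h compound exposure of infected red cells (2.5% hematocrit, 0.3% parasitemia), then lysis and overnight dye staining, fluorescence 485/535 nm. Values scaled between DMSO and 0.29 uM artemisinin controls.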
Test [14] can be described thus: qHTS for Inhibitors of Plasmodium falciparum (GB4) proliferation (AID 504315).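 Note: 0% = DMSO vehicle and -100% = 0.29 µM artemisinin control; nearly all actives have a fitted effect of over 50% in size.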 The gist of the method: (§2)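 Parasite growth measured as SYBR Green DNA fluorescence (ex 485, em 535 nm) after overnight lysis following 72 h culture at 37 °C, 0.3% parasitemia, 2.5% hematocrit. Values normalized against DMSO and 0.29 uM artemisinin controls, with plate-stack correction.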

Test [15] can be described thus: qHTS for Inhibitors of Plasmodium falciparum (7G8) proliferation (AID 504316).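 Note: 0% = DMSO vehicle and -100% = 0.29 µM artemisinin full kill; nearly all actives have a fitted effect of over 65% in size.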 In short, it runs like this:
as §2

Test [16] can be described thus: qHTS for Inhibitors of Plasmodium falciparum (HB3) proliferation (AID 504318).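 Note: 0% = DMSO vehicle and -100% = artemisinin control; nearly all actives have a fitted effect of over 60% in size.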 The gist of the method:
as §2

Test [17] is described as follows: qHTS for Inhibitors of Plasmodium falciparum (CP250) proliferation (AID 504320).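 Note: plate controls were DMSO vehicle for no effect and 0.29 µM artemisinin control for full effect.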 In short, it runs like this: as §2
The target of test [18] is Tumor susceptibility gene 101 protein (Homo sapiens) (UniProt Q99816). Put plainly: qHTS Assay for Iinhibitors of HIV-1 Budding by Blocking the Interaction of PTAP/TSG101: Hit Validation (AID 651600). Note: nearly all actives have a fitted effect of over 70% in size. Note: potency is the fitted concentration of half-maximal effect. In short, it runs like this: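 Measuring PTAP–Tsg101 interaction by FP: protein at 10 uM and fluorescent peptide at 50 nM (final), buffer 10 mM HEPES pH 7.5 with 0.15 M NaCl, 3 mM EDTA, 0.1 mM TCEP, 0.01% Tween 20; 20 min incubation, r.t.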

The structures appear in SMILES notation. Values without a mark were called inactive. Inconclusive results are not listed. The list shows a part of the results. Calls of active or inactive are those of the source. Unless noted, calls come from the whole dose curve; as a rule, active = well fitted curve in the direction sought with a large enough effect; inconclusive = small, poorly fitted or top-dose-only effect, or another doubt; inactive = no such curve, though single readings can be large; an effect the other way counts as inactive or inconclusive.

Sequence of Rap guanine nucleotide exchange factor 4 (Homo sapiens) (Q8WZA2 whole entry, looked up): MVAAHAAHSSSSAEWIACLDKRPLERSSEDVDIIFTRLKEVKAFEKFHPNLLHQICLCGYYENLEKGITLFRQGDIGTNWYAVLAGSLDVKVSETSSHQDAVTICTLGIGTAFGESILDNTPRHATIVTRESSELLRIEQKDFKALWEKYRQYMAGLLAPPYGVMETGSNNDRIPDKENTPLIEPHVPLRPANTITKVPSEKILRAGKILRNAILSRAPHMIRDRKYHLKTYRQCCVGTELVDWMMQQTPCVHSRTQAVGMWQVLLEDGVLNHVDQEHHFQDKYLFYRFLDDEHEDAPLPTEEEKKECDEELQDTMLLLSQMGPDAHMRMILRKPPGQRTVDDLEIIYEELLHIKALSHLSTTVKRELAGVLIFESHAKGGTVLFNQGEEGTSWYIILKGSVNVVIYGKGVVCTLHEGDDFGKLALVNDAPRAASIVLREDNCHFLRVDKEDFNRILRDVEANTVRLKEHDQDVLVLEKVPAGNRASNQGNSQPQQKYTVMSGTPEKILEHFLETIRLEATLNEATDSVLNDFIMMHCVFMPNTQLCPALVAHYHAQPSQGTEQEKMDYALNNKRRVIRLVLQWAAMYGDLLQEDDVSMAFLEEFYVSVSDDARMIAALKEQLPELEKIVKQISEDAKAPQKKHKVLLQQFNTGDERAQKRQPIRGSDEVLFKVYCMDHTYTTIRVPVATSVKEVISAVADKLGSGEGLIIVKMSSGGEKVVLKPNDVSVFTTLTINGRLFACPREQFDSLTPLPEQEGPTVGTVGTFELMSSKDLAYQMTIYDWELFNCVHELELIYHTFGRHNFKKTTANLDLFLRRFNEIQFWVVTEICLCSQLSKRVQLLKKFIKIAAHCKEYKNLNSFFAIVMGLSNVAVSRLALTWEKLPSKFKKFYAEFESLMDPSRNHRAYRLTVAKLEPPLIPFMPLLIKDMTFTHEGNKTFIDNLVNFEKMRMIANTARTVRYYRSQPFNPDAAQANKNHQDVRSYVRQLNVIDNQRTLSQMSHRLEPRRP
Sequence of Tumor susceptibility gene 101 protein (Homo sapiens) (Q99816 whole entry, looked up): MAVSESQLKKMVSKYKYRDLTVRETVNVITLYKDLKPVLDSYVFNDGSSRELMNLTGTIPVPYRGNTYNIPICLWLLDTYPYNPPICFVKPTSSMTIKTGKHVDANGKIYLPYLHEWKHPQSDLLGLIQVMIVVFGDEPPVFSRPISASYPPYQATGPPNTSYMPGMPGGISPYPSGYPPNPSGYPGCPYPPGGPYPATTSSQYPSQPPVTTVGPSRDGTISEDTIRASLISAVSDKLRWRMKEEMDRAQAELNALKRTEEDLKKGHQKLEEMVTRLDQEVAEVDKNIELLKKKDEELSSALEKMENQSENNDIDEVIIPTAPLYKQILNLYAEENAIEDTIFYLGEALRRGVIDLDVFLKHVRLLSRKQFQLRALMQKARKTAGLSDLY
Sequence of Rap guanine nucleotide exchange factor 3 (Homo sapiens) (O95398 whole entry, looked up): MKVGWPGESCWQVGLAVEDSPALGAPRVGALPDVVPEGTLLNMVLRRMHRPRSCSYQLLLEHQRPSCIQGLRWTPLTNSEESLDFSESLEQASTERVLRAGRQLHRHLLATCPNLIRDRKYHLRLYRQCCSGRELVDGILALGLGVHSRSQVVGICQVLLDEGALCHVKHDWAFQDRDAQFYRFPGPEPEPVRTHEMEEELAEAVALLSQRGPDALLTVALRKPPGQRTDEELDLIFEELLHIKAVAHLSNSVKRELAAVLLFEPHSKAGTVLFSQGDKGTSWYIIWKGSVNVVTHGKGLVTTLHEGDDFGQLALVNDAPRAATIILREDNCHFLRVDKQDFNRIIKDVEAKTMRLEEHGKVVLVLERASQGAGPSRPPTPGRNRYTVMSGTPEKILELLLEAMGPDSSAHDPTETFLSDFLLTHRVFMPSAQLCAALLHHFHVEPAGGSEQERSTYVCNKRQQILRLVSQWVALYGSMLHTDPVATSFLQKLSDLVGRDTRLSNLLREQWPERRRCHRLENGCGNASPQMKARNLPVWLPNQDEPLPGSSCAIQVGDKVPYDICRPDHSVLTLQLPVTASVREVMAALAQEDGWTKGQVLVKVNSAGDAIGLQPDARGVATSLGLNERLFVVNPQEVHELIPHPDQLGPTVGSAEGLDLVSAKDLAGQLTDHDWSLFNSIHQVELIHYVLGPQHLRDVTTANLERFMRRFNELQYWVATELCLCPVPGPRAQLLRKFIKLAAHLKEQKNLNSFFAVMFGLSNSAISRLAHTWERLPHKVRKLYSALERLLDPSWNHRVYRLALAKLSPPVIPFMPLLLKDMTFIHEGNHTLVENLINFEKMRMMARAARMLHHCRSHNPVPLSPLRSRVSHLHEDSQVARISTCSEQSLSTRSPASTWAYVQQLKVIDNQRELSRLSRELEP
Sequence of DNA polymerase eta (Homo sapiens) (Q9Y253 whole entry, looked up): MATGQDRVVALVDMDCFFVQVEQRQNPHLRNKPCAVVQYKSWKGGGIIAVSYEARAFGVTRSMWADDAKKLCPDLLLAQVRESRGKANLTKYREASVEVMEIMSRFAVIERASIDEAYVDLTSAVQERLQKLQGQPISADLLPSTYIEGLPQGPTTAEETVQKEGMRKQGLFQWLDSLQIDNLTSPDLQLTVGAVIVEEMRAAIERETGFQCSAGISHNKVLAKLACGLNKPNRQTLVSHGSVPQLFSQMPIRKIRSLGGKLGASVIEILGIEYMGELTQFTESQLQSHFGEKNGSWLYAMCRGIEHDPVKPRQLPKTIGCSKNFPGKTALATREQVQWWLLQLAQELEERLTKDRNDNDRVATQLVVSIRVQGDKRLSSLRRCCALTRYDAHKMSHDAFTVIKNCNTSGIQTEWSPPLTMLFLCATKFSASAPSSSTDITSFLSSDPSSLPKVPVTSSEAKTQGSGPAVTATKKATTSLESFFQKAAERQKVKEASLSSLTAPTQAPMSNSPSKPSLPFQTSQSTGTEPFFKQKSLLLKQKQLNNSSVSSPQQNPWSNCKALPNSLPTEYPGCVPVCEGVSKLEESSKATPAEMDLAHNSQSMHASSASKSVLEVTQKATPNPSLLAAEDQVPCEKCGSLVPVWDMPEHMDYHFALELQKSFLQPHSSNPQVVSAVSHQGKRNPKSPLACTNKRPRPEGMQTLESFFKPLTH
Sequence of DNA polymerase iota (Homo sapiens) (Q9UNA4 whole entry, looked up): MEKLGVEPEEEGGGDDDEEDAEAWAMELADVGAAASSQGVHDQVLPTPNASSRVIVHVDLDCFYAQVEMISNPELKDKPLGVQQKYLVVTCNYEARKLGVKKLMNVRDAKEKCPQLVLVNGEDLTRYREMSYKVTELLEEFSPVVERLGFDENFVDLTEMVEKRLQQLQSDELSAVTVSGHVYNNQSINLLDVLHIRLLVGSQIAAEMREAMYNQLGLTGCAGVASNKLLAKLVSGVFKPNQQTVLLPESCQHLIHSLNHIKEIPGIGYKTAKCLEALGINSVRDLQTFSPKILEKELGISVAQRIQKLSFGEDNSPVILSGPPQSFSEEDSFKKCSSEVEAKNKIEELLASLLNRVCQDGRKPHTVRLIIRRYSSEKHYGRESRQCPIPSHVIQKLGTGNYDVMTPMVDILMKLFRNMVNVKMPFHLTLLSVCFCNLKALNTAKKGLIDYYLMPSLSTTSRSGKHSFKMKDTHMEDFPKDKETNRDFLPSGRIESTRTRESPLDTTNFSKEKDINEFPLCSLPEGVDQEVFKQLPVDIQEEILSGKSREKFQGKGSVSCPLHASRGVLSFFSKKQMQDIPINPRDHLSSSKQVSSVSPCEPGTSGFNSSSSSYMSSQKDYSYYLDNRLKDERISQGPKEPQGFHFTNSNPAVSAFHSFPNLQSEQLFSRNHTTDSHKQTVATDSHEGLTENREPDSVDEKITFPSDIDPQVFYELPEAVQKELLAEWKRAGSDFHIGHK
Sequence of Glucocorticoid receptor (Homo sapiens) (P04150 whole entry, looked up): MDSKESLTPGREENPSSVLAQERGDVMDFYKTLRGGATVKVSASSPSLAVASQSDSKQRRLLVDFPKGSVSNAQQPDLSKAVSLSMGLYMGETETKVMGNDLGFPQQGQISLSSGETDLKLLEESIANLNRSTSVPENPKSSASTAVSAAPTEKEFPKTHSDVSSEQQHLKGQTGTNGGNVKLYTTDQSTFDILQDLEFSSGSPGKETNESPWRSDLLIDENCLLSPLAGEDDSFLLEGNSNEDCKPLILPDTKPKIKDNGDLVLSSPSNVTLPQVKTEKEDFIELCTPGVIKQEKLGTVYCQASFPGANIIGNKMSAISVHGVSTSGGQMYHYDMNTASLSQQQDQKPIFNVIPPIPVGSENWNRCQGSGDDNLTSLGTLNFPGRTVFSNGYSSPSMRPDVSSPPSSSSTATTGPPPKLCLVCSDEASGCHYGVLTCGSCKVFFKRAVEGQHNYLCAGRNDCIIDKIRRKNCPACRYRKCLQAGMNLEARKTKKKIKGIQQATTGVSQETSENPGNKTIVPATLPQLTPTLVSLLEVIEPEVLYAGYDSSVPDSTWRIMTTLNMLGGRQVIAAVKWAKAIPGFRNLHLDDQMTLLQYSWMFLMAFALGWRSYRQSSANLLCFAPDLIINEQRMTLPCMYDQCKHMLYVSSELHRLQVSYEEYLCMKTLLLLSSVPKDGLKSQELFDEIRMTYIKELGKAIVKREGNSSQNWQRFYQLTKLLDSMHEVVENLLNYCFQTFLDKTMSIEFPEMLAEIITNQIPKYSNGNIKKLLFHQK

Turning to `COCCn1c(N)c(C(=O)NCC2CCCO2)c2nc3ccccc3nc21` (stereo not drawn), the activity change, negative = inhibition in test [1] was -8.13% [at 17.2 µM]; in test [2], 8.7% [at 17.2 µM]. For the same compound, in test [3], the compound was called inactive. The Potency in test [4] is > 20.6 µM. Also, the Potency result in [5], in test [6], in test [7], in test [8] and in test [9] was “inactive” each time.

For `NC1=CC(=O)C(=O)c2cccnc21`, the figures for the Potency in test [10], in [11] and in test [5] were 42.3 µM (active), 26.9 µM (active) and 10 µM (active), respectively. Also, the Potency result in test [6] and in test [8] was “inactive” each time. Moreover, the activation in [7] is 3.71% [at 17.1 µM, percent relative to cAMP agonist control]; in [12], 11.2% [at 30.8 µM]. For the same compound, the activity change, negative = inhibition in test [9] is -7.69% [at 30.8 µM].

In the case of `COC(=O)C1=C(C(=O)OC)[C@@H]2N(Cc3ccccc3)c3ccccc3[C@@]23C[C@@H](C(=O)OC)N=C3N1`, the compound was classed as inactive in test [13], in test [14], in test [15], in test [16] and in [17]. The Potency result in test [5], in test [6] and in test [8] was “inactive” throughout. Also, the activation in test [7] is 0% [at 17.1 µM, percent relative to cAMP agonist control]. Moreover, the activity change, negative = inhibition in [9] was 17% [at 30.8 µM].

As to `Cc1cc(=O)oc2ccc(OC(=O)CN3C(=O)c4cccc([N+](=O)[O-])c4C3=O)cc12`, the Potency result in [18], in test [5], in test [6], in [7], in [8] and in test [9] was “inactive” each time. The Potency entry in test [12] is “inactive”.

Consider `O=C1c2cccc3c(O)ccc(c23)C(=O)N1c1ccc(Cl)cc1`, for which the Potency in test [18] is 4.11 µM (active); in [6], 112 µM (active); in [7], 112 µM (active); in test [8], 84.9 µM (active); in test [12], 39.8 µM (active). The Potency result in test [5] and in test [9] was “inactive” in each case.

On to `COC(=O)c1ccc(COc2ccc(/C=C/C(=O)c3ccc(OC)c(CSCC(=O)O)c3)cc2OC)cc1`, for which the Potency in [10] was 75.2 µM (active); in test [11], 60.1 µM (active); in test [5] it was 37.9 µM (active). Further, the Potency result in test [6], in [7], in test [8], in [9] and in test [12] was “inactive” throughout.

As for `Cc1cccc(N2C(=O)c3cccc4c(N(C)CCO)ccc(c34)C2=O)c1`, the Potency was 3.66 µM (active) in test [18], 89.1 µM (active) in [6], 100 µM (active) in [7] and 39.8 µM (active) in [12]. Also, the Potency entry in [5], in test [8] and in test [9] was “inactive” throughout.

In the case of `Cc1cc(C=C2C(=O)c3ccccc3C2=O)c(C)n1-c1ccc(Cl)cc1`, the Potency result in test [18], in [5], in test [6] and in [8] was “inactive” each time. Further, the activation is 3.84% [at 17.1 µM, percent relative to cAMP agonist control] in test [7] and 7.12% [at 30.8 µM] in [12]. In addition, the activity change, negative = inhibition in [9] is -26.7% [at 30.8 µM].
